Target: T1, Tyrosyl-tRNA synthetase, putative (Trypanosoma cruzi (strain CL Brener)) (UniProt Q4DSP6)
T1 sequence (whole entry): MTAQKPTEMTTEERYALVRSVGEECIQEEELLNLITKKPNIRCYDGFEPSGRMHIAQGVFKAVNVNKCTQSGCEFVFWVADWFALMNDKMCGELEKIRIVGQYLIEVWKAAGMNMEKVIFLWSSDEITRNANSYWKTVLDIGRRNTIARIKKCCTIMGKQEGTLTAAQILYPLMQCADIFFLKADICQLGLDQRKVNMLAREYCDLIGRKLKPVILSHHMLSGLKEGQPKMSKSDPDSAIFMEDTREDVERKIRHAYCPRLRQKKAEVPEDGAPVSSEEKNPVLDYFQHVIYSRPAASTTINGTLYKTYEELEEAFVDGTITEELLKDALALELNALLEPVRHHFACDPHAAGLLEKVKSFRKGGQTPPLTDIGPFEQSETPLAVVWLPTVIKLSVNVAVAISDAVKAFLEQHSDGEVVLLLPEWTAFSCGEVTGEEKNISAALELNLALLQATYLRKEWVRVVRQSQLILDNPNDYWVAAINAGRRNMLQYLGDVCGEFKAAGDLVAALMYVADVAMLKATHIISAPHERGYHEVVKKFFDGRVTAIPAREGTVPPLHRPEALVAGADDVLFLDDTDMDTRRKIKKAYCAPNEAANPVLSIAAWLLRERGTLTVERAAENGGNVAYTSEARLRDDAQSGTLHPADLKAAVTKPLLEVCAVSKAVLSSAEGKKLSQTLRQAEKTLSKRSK
Test: Trypanosoma cruzi tyrosyl tRNA synthetase (TcYRS) _High Tyrosine SOP; further: in the data most compounds retested in dose-response had high values
Format: functional
Design: scale not given: direction of the effect not stated beside the values
Conditions: 30 µM

Compound	Percent Effect [%]
COc1ccc(CCN2CCCC(CN(C)Cc3ccc(C)o3)C2)cc1 (stereo not drawn)	5.38
CC(C)(C(=O)NCC(N)=O)c1ccccc1F	2.1
COc1cc(C)c(C(C)NC(=O)Nc2nnc(C)s2)cc1OC (stereo not drawn)	2.15
Cc1ccc(CN2CC[C@H]3[C@@H]2CCC(=O)N3CCN2CCCC2)s1	-3.19
CS(=O)(=O)NC[C@@H]1OC[C@H]2CN(C(=O)c3ccc[nH]3)CC[C@H]21	-265
CC(C)OCCCNC(=O)CN1CCC(N2CCN(C)C2=O)CC1	-0.493
O=C(Cn1nc(-c2ccc(F)cc2)oc1=O)Nc1ccccc1	6.37
CNS(=O)(=O)c1cccc(C(C)NCc2nccn2C(C)C)c1 (stereo not drawn)	10.9
Cc1cc(C)n(CC2CCCN2C(=O)c2cccc3[nH]ncc23)n1 (stereo not drawn)	5.94
CC1CCCN(Cc2c(C3CCOCC3)[nH]c3ncccc23)C1 (stereo not drawn)	2.15
CCCc1nc(CN2CCOC(CNc3cccnn3)C2)cs1 (stereo not drawn)	14.3
CN(C)C(=O)C1CN(Cc2c[nH]cn2)CCN(C2CCOCC2)C1 (stereo not drawn)	6.45
CC(Oc1ccccc1C(F)(F)F)C(=O)NCC(N)=O (stereo not drawn)	12.9
CCn1cc(CN(C)S(=O)(=O)c2ccc(Cl)cc2)cn1	4.23
Cc1cnn(CC2CCCCN2C(=O)CN(C)C2CC2)c1 (stereo not drawn)	6.25
Cc1ccc(NC2CCN(C(=O)Cc3cccc(F)c3)CC2)nn1	9.36
O=C(NCCCN1CCOCC1)c1cc(-c2ccco2)[nH]n1	11.5
CCc1ccc(S(=O)(=O)Nc2cc(C(=O)O)c(F)cc2F)s1	2.46
O=C(Nc1ccc(F)cc1)N1C[C@H]2CC[C@@H]1CN(Cc1cccnc1)C2	10.8
CCC(C)NC(=O)Nc1ccc(CN2CCOC2=O)cc1 (stereo not drawn)	-2.1

Compound	Percent Effect [%]
Cc1cnc2c(S(=O)(=O)NCC3CCS(=O)(=O)C3)cccc2c1 (stereo not drawn)	7.39
Cn1ncc2c(=O)[nH]c(CN3CCCC3CC3CCCCC3)nc21 (stereo not drawn)	6.4
COc1cc(CNC(=O)c2c(C)noc2C(C)C)ccn1	10.7
Cc1nc(C)n(CC2CN(CCc3ccncc3)CCO2)n1 (stereo not drawn)	4.3
Nc1cc2c(nn1)CCN(C(=O)c1cccc3c1OCCO3)C2	5.83
COc1cccc(CN2CCCCCC2c2cccs2)c1O (stereo not drawn)	-1.06
CC(C)c1cc(NC(=O)CN2CCc3ccccc3C2)on1	7.77
Cc1cc(C[C@@H]2COC[C@H]2NCc2ccc(Br)s2)on1	-2.15
Cn1nc(C2CN(C(=O)c3cscn3)C2)c2nccnc21	6.45
Cc1cc(C)n(CC(=O)N2CCC(NS(=O)(=O)c3ccccc3)CC2)n1	1.47
Cc1ccccc1C(=O)CN1C(=O)c2ccccc2CS1(=O)=O	-25.9
CCCS(=O)(=O)N1CCC(NC(=O)c2ccc(Cl)s2)CC1	8.2
COCC(c1cccc(C(F)(F)F)c1)N(C)C(=O)c1cc(C)n[nH]1 (stereo not drawn)	1.47
Cc1nn(C)c(C)c1CCC(=O)N1CCCC1Cn1cccn1 (stereo not drawn)	1.98
CN(Cc1ccc(F)cc1)C(=O)NCc1nnc2n1CCCCC2	6.4
Cc1cc(CN2CCN(C(=O)NCc3nc(C)cs3)CC2)on1	5.42
COCCOc1ccc(NC(=O)C2CC(=O)N(C)C2)cn1 (stereo not drawn)	1.48
Cc1cnn(CC2CCCN2C(=O)CCc2nc3ccccc3[nH]2)c1 (stereo not drawn)	1.48
CCN(CC)C(=O)c1ccc(-c2ccsc2)nc1C	4.21

Target: T1, Tyrosyl-tRNA synthetase, putative (Trypanosoma cruzi (strain CL Brener))
Test: Trypanosoma cruzi tyrosyl tRNA synthetase (TcYRS) SOP
Format: functional
Design: scale not given: direction of the effect not stated beside the values
Conditions: 30 µM

Compound	Percent Effect [%]
COc1ccc(CCN2CCCC(CN(C)Cc3ccc(C)o3)C2)cc1 (stereo not drawn)	11.1
CC(C)(C(=O)NCC(N)=O)c1ccccc1F	0
COc1cc(C)c(C(C)NC(=O)Nc2nnc(C)s2)cc1OC (stereo not drawn)	11.1
Cc1ccc(CN2CC[C@H]3[C@@H]2CCC(=O)N3CCN2CCCC2)s1	1.28
CS(=O)(=O)NC[C@@H]1OC[C@H]2CN(C(=O)c3ccc[nH]3)CC[C@H]21	-628
CC(C)OCCCNC(=O)CN1CCC(N2CCN(C)C2=O)CC1	8.86
O=C(Cn1nc(-c2ccc(F)cc2)oc1=O)Nc1ccccc1	21.9
CNS(=O)(=O)c1cccc(C(C)NCc2nccn2C(C)C)c1 (stereo not drawn)	15.8
Cc1cc(C)n(CC2CCCN2C(=O)c2cccc3[nH]ncc23)n1 (stereo not drawn)	15.8
CC1CCCN(Cc2c(C3CCOCC3)[nH]c3ncccc23)C1 (stereo not drawn)	11.7
CCCc1nc(CN2CCOC(CNc3cccnn3)C2)cs1 (stereo not drawn)	30.9
CN(C)C(=O)C1CN(Cc2c[nH]cn2)CCN(C2CCOCC2)C1 (stereo not drawn)	16.9
CC(Oc1ccccc1C(F)(F)F)C(=O)NCC(N)=O (stereo not drawn)	15.8
CCn1cc(CN(C)S(=O)(=O)c2ccc(Cl)cc2)cn1	7.69
Cc1cnn(CC2CCCCN2C(=O)CN(C)C2CC2)c1 (stereo not drawn)	15.2
Cc1ccc(NC2CCN(C(=O)Cc3cccc(F)c3)CC2)nn1	28.4
O=C(NCCCN1CCOCC1)c1cc(-c2ccco2)[nH]n1	28.4
CCc1ccc(S(=O)(=O)Nc2cc(C(=O)O)c(F)cc2F)s1	16.1
O=C(Nc1ccc(F)cc1)N1C[C@H]2CC[C@@H]1CN(Cc1cccnc1)C2	20
CCC(C)NC(=O)Nc1ccc(CN2CCOC2=O)cc1 (stereo not drawn)	-5.13

Compound	Percent Effect [%]
Cc1cnc2c(S(=O)(=O)NCC3CCS(=O)(=O)C3)cccc2c1 (stereo not drawn)	23.5
Cn1ncc2c(=O)[nH]c(CN3CCCC3CC3CCCCC3)nc21 (stereo not drawn)	25.9
COc1cc(CNC(=O)c2c(C)noc2C(C)C)ccn1	21.9
Cc1nc(C)n(CC2CN(CCc3ccncc3)CCO2)n1 (stereo not drawn)	10
Nc1cc2c(nn1)CCN(C(=O)c1cccc3c1OCCO3)C2	12.2
COc1cccc(CN2CCCCCC2c2cccs2)c1O (stereo not drawn)	8.97
CC(C)c1cc(NC(=O)CN2CCc3ccccc3C2)on1	26.8
Cc1cc(C[C@@H]2COC[C@H]2NCc2ccc(Br)s2)on1	-3.9
Cn1nc(C2CN(C(=O)c3cscn3)C2)c2nccnc21	11.7
Cc1cc(C)n(CC(=O)N2CCC(NS(=O)(=O)c3ccccc3)CC2)n1	7.32
Cc1ccccc1C(=O)CN1C(=O)c2ccccc2CS1(=O)=O	-31.7
CCCS(=O)(=O)N1CCC(NC(=O)c2ccc(Cl)s2)CC1	16.1
COCC(c1cccc(C(F)(F)F)c1)N(C)C(=O)c1cc(C)n[nH]1 (stereo not drawn)	12.2
Cc1nn(C)c(C)c1CCC(=O)N1CCCC1Cn1cccn1 (stereo not drawn)	11
CN(Cc1ccc(F)cc1)C(=O)NCc1nnc2n1CCCCC2	13.9
Cc1cc(CN2CCN(C(=O)NCc3nc(C)cs3)CC2)on1	13.6
COCCOc1ccc(NC(=O)C2CC(=O)N(C)C2)cn1 (stereo not drawn)	11.4
Cc1cnn(CC2CCCN2C(=O)CCc2nc3ccccc3[nH]2)c1 (stereo not drawn)	8.86
CCN(CC)C(=O)c1ccc(-c2ccsc2)nc1C	5.13
